Compounds without any hit were thinned out: in the full panel of roughly 83,000, 20% have a hit.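 Step 1: grow cells in 96-well plates. Step 2: add test compound at a single concentration. Step 3: incubate 48 h. Step 4: record percent growth.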 A number with no mark means an inactive call. Active and inactive are the calls of the source. How the source made its calls: active means growth percent below 10; inactive means the rest.
Legend:
Experiment in all cases: NCI-60 one-dose screen, 48 h (100 = growth as untreated, 0 = no growth, -100 = all killed)
SK-MEL-2 melanoma = conditions: 10 µM unless noted
EKVX NSCLC = conditions: 10 µM unless noted
SN12C renal = conditions: 10 µM unless noted
UO-31 renal = conditions: 10 µM unless noted
TK-10 renal = conditions: 10 µM unless noted
ACHN renal = conditions: 10 µM unless noted
CAKI-1 renal = conditions: 10 µM unless noted
A498 renal = conditions: 10 µM
HL-60(TB) leukemia = conditions: 10 µM unless noted
CCRF-CEM leukemia = conditions: 10 µM unless noted
MOLT-4 leukemia = conditions: 10 µM unless noted
SR leukemia = conditions: 10 µM unless noted
RPMI-8226 leukemia = conditions: 10 µM unless noted
OVCAR-8 ovarian = conditions: 10 µM unless noted
OVCAR-5 ovarian = conditions: 10 µM unless noted
OVCAR-4 ovarian = conditions: 10 µM unless noted
SK-OV-3 ovarian = conditions: 10 µM unless noted
IGROV1 ovarian = conditions: 10 µM unless noted
OVCAR-3 ovarian = conditions: 10 µM unless noted
HS 578T breast = conditions: 10 µM unless noted

Row | SMILES | growth (SK-MEL-2 melanoma) | growth (EKVX NSCLC) | growth (SN12C renal) | growth (UO-31 renal) | growth (TK-10 renal) | growth (ACHN renal) | growth (CAKI-1 renal) | growth (A498 renal) | growth (HL-60(TB) leukemia) | growth (CCRF-CEM leukemia) | growth (MOLT-4 leukemia) | growth (SR leukemia) | growth (RPMI-8226 leukemia) | growth (OVCAR-8 ovarian) | growth (OVCAR-5 ovarian) | growth (OVCAR-4 ovarian) | growth (SK-OV-3 ovarian) | growth (IGROV1 ovarian) | growth (OVCAR-3 ovarian) | growth (HS 578T breast)
1 | O=C(CCCCCCC(=O)Nc1ccc(N(CCCl)CCCl)cc1)NO | 49.5% | 76.7% | 18.8% | 62% | 38.5% | 16.7% | 23% | 54.1% | 18.4% | 19.4% | 19.5% | 12.2% | 49.1% | 19.3% | 53.7% | 44.9% | 26.3% | 59.2% | 41.7% | 71.7%
2 | CCc1ccccc1[C@@H]1C[C@]2(C)CCO[C@@H]2OO1 | 115% | 105% | 98.7% | 91.5% | 96.9% | 104% | 96.5% | 102% | 109% | 94.1% | 105% | 102% | 100% | 96% | 109% | 96.3% | 107% | 108% | 113% | 101%
3 | OCCNC(Cc1ccccc1)c1ccc2c(c1)OCO2 (stereo unspecified) | 72.2% | 100% | 98.8% | 78.9% | 73.2% | 106% | 97.1% | 86.5% | 79.6% | 111% | 82.6% | 99.1% | 102% | 98.7% | 105% | 117% | 74.7% | 107% | 100% | 103%
4 | CCOC(=O)C(Cc1ccc(N(CCCl)CCCl)cc1)NC(=O)C(CC(C)C)NC(C)=O (stereo unspecified) | -2.13% (active) | 114% | 25.4% | -48.7% (active) | 21.3% | 8.89% (active) | -20.7% (active) | 86.5% | 13.1% | 12.3% | 6.43% (active) | -13.9% (active) | 21% | 32.6% | 36.8% | -16.2% (active) | 53.3% | 22.5% | -34.4% (active) | 108%
5 | COc1ccc(/C=C\c2cc(OC)c(OC)c(OC)c2)cc1OCC(=O)Nc1nc2ccc(OC(F)(F)F)cc2s1 | 15.6% | 77% | 49.7% | 25.4% | 47% | 43.5% | 35.2% | 30.2% | 52.3% | 28.2% | 13.2% | 31.5% | 22.8% | 43.2% | 112% | 64.4% | 48.4% | 30.3% | -30.7% (active) | 12.5%
6 | CC(C)(C)C(=O)OCOP(=O)(OCOC(=O)C(C)(C)C)C1CCCN(O)C1=O (stereo unspecified) | 24.9% | 19.7% | 2.67% (active) | 5.91% (active) | 2.8% (active) | 8.69% (active) | 5.9% (active) | -24.3% (active) | -21% (active) | 9.89% (active) | 3.92% (active) | 13.7% | -18% (active) | 5.69% (active) | 32.5% | 11.2% | 12.2% | -4.01% (active) | 4.08% (active) | -8.85% (active)
7 | CC(=O)OC1C(OC/C2=C/C3[C@@H](C(C)C)CC=C(C)[C@@H]3CC(OC(=O)/C=C/c3cn(C)cn3)[C@]3(C)C=C[C@@]2(O)O3)OCC(O)C1O (stereo partly specified) | 45.6% | 33.9% | 44.2% | 40.4% | 32.3% | 45% | 37% | 13.2% | -3.65% (active) | 22.5% | 35.8% | 24.8% | 4.84% (active) | 32.7% | 49.4% | 43% | 11.9% | 33.6% | 15.3% | 21.8%
8 | Cc1cc(N(CCCl)CCCl)ccc1/C=N\NC(=O)c1ccncc1 | 120% | 94.3% | 64.5% | 82.5% | 93.1% | 73.9% | 33.2% | -94.9% (active) | 53.4% | 68.2% | 58.8% | 47.9% | 90.6% | 61.9% | 54.5% | 89.1% | 95.4% | 87% | 90.8% | 109%
9 | CC(=O)O[C@H]1C(=O)[C@@]2(C)[C@H]([C@H](OC(=O)c3ccccc3)[C@]3(O)C[C@H](OC(=O)[C@H](OC(=O)OC[C@H]4COC(C)(C)O4)[C@@H](NC(=O)c4ccccc4)c4ccccc4)C(C)=C1C3(C)C)[C@]1(OC(C)=O)CO[C@@H]1C[C@@H]2O | 14.3% | 27.1% | 22.5% | 33.8% | 25.6% | 34.5% | 20.7% | 21.1% | 3.13% (active) | 17% | 11.7% | 17.9% | 6.27% (active) | 15.9% | 6.17% (active) |  | 22.2% | 18.8% | 6.13% (active) | 3.36% (active)
10 | CCOC(=O)c1c(C)n(Cc2ccccc2)c2cc(CN(C)C)c(O)cc12 | 92.1% | 64.1% | 57.8% | 43.8% | 68.8% | 81.5% | 61.6% | 43.2% | 62% | 41.2% | 52.7% | 17.8% |  | 80.7% | 69.3% | 68.1% | 70.4% |  | 79.4% | 61.1%
11 | Oc1c(CCl)cc(Cl)cc1CCl | 105% | 104% | 122% | 86.4% | 106% | 106% | 104% | 119% | 103% | 108% | 98.4% | 101% | 106% | 112% | 102% |  | 107% | 115% | 115% | 104%
12 | C[CH2][Sn]([Cl])([Cl])[CH2]C.Oc1ccccc1C=NCCN=Cc1ccccc1O | 116% | 96.9% | 101% | 72.8% | 117% | 97.5% | 86.5% | 103% | 113% | 92.5% | 86.1% | 103% | 91.9% | 100% | 104% |  | 101% | 98.9% | 103% | 100%
13 | CC12CCC3C(CCC4=CC(=O)CCC43CF)C1CCC2=O (stereo unspecified) | 97.2% | 94.8% | 113% | 87.8% | 115% | 120% | 111% | 111% | 113% | 88.2% | 106% | 119% |  | 94.3% | 118% | 98.8% | 120% | 62.4% | 119% | 128%
14 | Cc1c(C)c([N+](=O)[O-])c(C)c(C)c1[N+](=O)[O-] | 90.8% | 98.7% | 111% | 106% | 107% | 106% | 91.3% | 94.3% | 109% | 99.1% | 100% | 93% | 106% | 95.7% | 93.8% | 98.2% | 117% |  | 118% | 118%
15 | COC(=O)[C@@H](C)C[C@H](Cc1ccccc1)NC(=O)c1csc([C@@H](C[C@H](C(C)C)N(C)C(=O)[C@@H](NC(=O)CN(C)C)C2CC2)OC(C)=O)n1 | 11.6% | 46.3% | 46.8% | 41.6% | 45.5% | 25.3% | 63.5% | 0.468% (active) | -27% (active) | 10.3% | 16.6% | 3.74% (active) | 34.3% | 20.1% | 56.3% |  | 42.2% | 28.4% | 1.63% (active) | 32.3%
16 | CC12CCC3C(C=CC4=C(N)C(=O)CCC43C)C1CCC2=O (stereo unspecified) | 74.4% | 98% | 88.5% | 64.6% | 85.6% | 88.2% | 84.1% | 99.2% | 52.5% | 6.62% (active) | 57.2% | -18.1% (active) |  | 44% | 108% | 62% | 120% | 49.5% | 64.6% | 113%
